Source: PubChem (Broad Institute)
These entries were drawn from the full list.
aSyn 5UTR act: Activators via SNCA 5'UTR binding, MLPCN; alpha-synuclein 5'UTR reporter, activators screen; activity score, % (tested at 7.5 µM), hits read low; 300,000 compounds, 7.1% hits; AID 1814, 2009; in the data active = activity score below about -60%
A number is an active result; . = inactive.

SMILES	aSyn 5UTR act
O=C(NCCOc1ccccc1)c1ccccc1Cl	-74.9
Cc1ccccc1Cn1nnc(C(=O)Nc2ccc3c(c2)OCCO3)c1N	-108.8
CC(C)Sc1nc(NCc2ccco2)c2c3c(sc2n1)COC(C)(C)C3	-85
CCSc1nnc(NC(=O)C2CCCCC2)s1	-98
O=C(/C=C/c1ccc(-c2ccc(F)cc2)o1)N1CCCC1	-127
Cc1ccc(NC(=O)c2nnn(-c3ccc4c(c3)OCCO4)c2N)cc1	-148.6
O=c1oc2ccc(Cl)cc2cc1-c1ccccc1	-70
CCCCc1ccc(-c2nc(-c3ccncc3)no2)cc1	.
Cc1ccccc1Nc1cc(C)c2c(O)cccc2n1	-105.0
CC1CCN(c2c(NCc3ccc(C(=O)N4CCc5ccccc54)cc3)c(=O)c2=O)CC1	.
CSc1nsc(SCC(=O)Nc2ccc3c(c2)OCCO3)n1	-136
CCc1nnc(NC(=O)c2ccc3ccccc3n2)s1	-196.4
N#Cc1ccccc1NC(=O)c1ccccc1OCC(=O)NCc1ccco1	-68.3
COc1cccc(NC(=O)c2ncc(Cl)c(Cl)c2Cl)c1	-224
O=C(Nc1ccccc1)NN(C(=O)CCl)c1ccccc1	-125
COc1ccccc1NC(=O)C(=O)N/N=C/c1ccc([N+](=O)[O-])s1	-138.4
O=C(N/N=C/c1ccccn1)c1cc(-c2ccc3ccccc3c2)n[nH]1	-161
CN(C)c1ccc(NC2=C(Cl)C(=O)c3ccccc3C2=O)cc1	-116
Cc1ccc(NC(=O)CCCC2CCCCC2)c(O)c1	-150
COc1ccc(-c2nc3cc(NC(=O)Cc4ccc(OC)c(OC)c4)ccc3o2)cc1	-69
CCOC(=O)c1c(C)nc(-c2ccccc2)nc1N	-120
Cc1cc(C)c2c(N)c(C(=O)N/N=C/c3cccnc3)sc2n1	-128
COc1cccc(NC(=O)C(=O)NCc2ccncc2)c1	-100
Cc1ccc(-c2csc(Cc3nc(-c4ccc5c(c4)CCC(=O)N5)cs3)n2)cc1	-124
CCOCC(=O)Nc1cccc(-c2nc3cccnc3s2)c1C	-63
SMILES	aSyn 5UTR act
CC(=O)/C=C(\C)Nc1c(C)n(C)n(-c2ccccc2)c1=O	-81.7
O=C(CN(c1ccc(Cl)cc1)S(=O)(=O)c1ccc(Cl)c([N+](=O)[O-])c1)NCCc1ccccc1	.
COc1ccccc1NC(=O)c1c[nH]c2ccccc12	-78
O=c1c(C=Nc2cccc(C(F)(F)F)c2)c[nH]n1-c1cccc(Cl)n1	-65
O=C(c1cc2ccccc2oc1=O)N1CCOCC1	-124
CN(C)/N=C/C=C1\CC/C(=C\c2ccc(Br)cc2)C1=O	-84
CN(C)/N=C/C=C1\CCC/C(=C/c2cccs2)C1=O	-173
CC1CCCCN1Cc1c(O)ccc2c(=O)c(-c3ccc(Cl)cc3)coc12 (stereo not drawn)	-68
CCCC(=O)NC(c1ccc2c(c1)OCO2)c1cc(Cl)c2cccnc2c1O (stereo not drawn)	.
CC1CCCN(C(=O)CSc2nc3ccccc3o2)C1 (stereo not drawn)	-99
C/C(N)=C(/C#N)C(=O)CSc1nc2ccc(C)cc2[nH]1	-183
Cc1ccc(Cn2nc(C)c(NC(=O)c3cc(-c4ccc5c(c4)OCO5)on3)c2C)cc1	.
O=C(NCCOc1ccccc1)c1cc2ccccc2o1	-81.3
Cc1cccc(C)c1NC(=O)c1c[nH]c2ccccc12	-120
CCSc1nnc(NC(=O)c2csc(C)c2)s1	-176
N#Cc1c(/N=C/c2cc3ccccc3s2)sc2c1CCC2	-150
COc1ccc(-c2noc(-c3ccco3)n2)cc1OC	-110
C/C(=N\NC(=O)CSCc1ccccc1Cl)c1cc(O)ccc1O	.
Fc1ccc(CSc2nnc(-c3cccnc3)o2)cc1	-65
COc1ccccc1/C=C/c1nc2ccccc2c(=O)o1	-107
O=C(Nc1nccs1)c1ccc(-c2ccccc2[N+](=O)[O-])o1	-135
O=C(c1cc([N+](=O)[O-])ccc1N1CCCCC1)N1CCc2ccccc21	.
N#C/C(=C/c1ccncc1)c1nc2ccccc2s1	-89.1
Cc1cccc(/C=N/NC(=O)c2c(-c3ccccc3)noc2C)c1O	.
COc1ccccc1/C=C/C=N/n1c(-c2ccccn2)n[nH]c1=S	-100
SMILES	aSyn 5UTR act
Cc1cc(-n2c(C)cc(C(=O)COc3ccccc3[N+](=O)[O-])c2C)no1	-68
COCC1CCN(Cc2nc(-c3cccs3)no2)C1 (stereo not drawn)	-72
Cc1nc(SCC(=O)Nc2ccc3c(c2)OCO3)c(C#N)c2c1CCCC2	-140
CSc1ccc(/C=C(/NC(=O)c2ccccc2)C(=O)N2CCN(C)CC2)cc1	-146.9
Cc1ccc(/C=N/n2cnc3sc(-c4ccccc4)cc3c2=O)o1	-109.5
Cc1cccc(OCC(=O)Nc2cc(C)c(C)cc2O)c1	-112
COc1ccc(OCc2cc(C(=O)N3C[C@@H](C)O[C@@H](C)C3)no2)c(Cl)c1	-67
Cc1cc(Cl)ccc1Nc1ncccc1C(N)=O	-154
O=C(CNS(=O)(=O)c1ccccc1)OCC(=O)c1ccc(OC(=O)c2ccccc2)cc1	-66.7
CCCOc1ccc(-c2nc(=S)[nH][nH]2)cc1	-77
CC(=O)Nc1ccc(-c2nnc(SCC(=O)c3ccc4c(c3)Cc3ccccc3-4)n2C)cc1	-62.1
CC(C)CCNCC(O)CON=C1c2ccccc2-c2ccccc21 (stereo not drawn)	.
O=C(Nc1nc(-c2ccc(Cl)s2)cs1)c1cccs1	-276
CCOC(=O)N1CCN(c2ccc(C(=O)c3ccccc3)cc2F)CC1	-98.8
O=[N+]([O-])c1cccc(N/N=C/c2cccc3ccccc23)c1	-91
COc1cccc(N2CCN(C(=O)c3ccc(CS(=O)c4ccccc4Cl)o3)CC2)c1 (stereo not drawn)	.
COC(=O)/C(=C\C(=O)c1ccccc1)Nc1ccc(OC)cc1	-93.0
COc1cccc(/C=N/NC(=O)c2ccc(-c3ccccc3)cc2)c1O	.
C/C(=N\NC(=O)c1nn(C)c(C)c1Br)c1ccc(NC(=O)c2ccc(C)s2)cc1	-149.3
CCSc1nnc(-c2c[nH]c3ccccc23)o1	-103.9
O=[N+]([O-])c1ccc(/C=N/Nc2ccc3ccccc3c2)o1	-104
N/C(=N\OC(=O)Cc1ccccc1)c1ccccc1Cl	-143
O=C(NCC1CCCO1)c1c(O)c2c([nH]c1=O)CCCC2 (stereo not drawn)	-112
Nc1ccccc1C(=O)N=Nc1[nH]c(N)c2ccccc12	-100.8
CC(C)(C)n1cnc2cc(NCc3ccc(Br)cc3)ccc21	-92
SMILES	aSyn 5UTR act
S=C(Nc1ccccn1)c1ccccn1	-115
Cc1ccc(N=Cc2cccc(O)c2O)c(C)c1	-62.5
O=C(Nc1ccc(F)c(Cl)c1)N1CCCCCC1	-75
COC(=O)CSc1nc2cc(C)ccc2cc1C#N	-189
CC(C)c1ccc(NC(=O)c2ccc(Br)o2)cc1	-148
O=C1S/C(=C\c2cccs2)C(=O)N1c1ccc(O)cc1	-133
CCOC(=O)Nc1ccc2nc(N3CCCCCC3)sc2c1	-313
CCOC(=O)N1CCN(S(=O)(=O)c2ccc(C(=O)NNc3nc4cc(C)cc(C)c4s3)cc2)CC1	.
O=C(NC(=S)Nc1ccc(CN2CCCCC2)cc1)c1cc2ccccc2o1	-68
Cc1ccccc1OCc1nnc(SCC(=O)Nc2ccc3nc(SCC(=O)Nc4ccccc4)sc3c2)n1C	-70.1
Clc1ccc(-n2ncc3c(NCC4CCCO4)ncnc32)cc1 (stereo not drawn)	-89
COc1cccc(CN=C2Nc3ccccc3CS2)c1	-142.0
COc1ccccc1OCc1csc(NC(=O)c2ccco2)n1	-108
Cc1ccc2[nH]c(SCC(=O)N3CCOCC3)nc2c1C	-110
COc1ccccc1C(=O)Nc1ccc(N2CCN(S(C)(=O)=O)CC2)cc1	-76
CC(=O)Cc1nsc(NC(=O)c2cccs2)n1	-67
